# Source: PubChem BioAssay (NCI)
# The panel holds about 79,000 compounds, 15% with a hit somewhere; the sample as a whole holds those more often. Values without a mark were called inactive. Activity calls are given as the source filed them. No stated cut-off is given here; in the data, active means growth inhibition above about 70%; inactive means the rest.
# Experiment: NCI Yeast Anticancer Drug Screen. Data for the wt2 strain (AID 169);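 further: 0% = growth of vehicle-treated yeast cultures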
# Details: S. cerevisiae wt2 strain growth inhibition, hits give high values
# Protocol: Growth inhibition of yeast strains with defined genetic alterations is measured as a screen for potential anti-cancer activity. Selected strains with alterations in DNA damage repair or cell cycle control were exposed to compounds and growth inhibition was measured relative to vehicle treated controls. The strain used in this assay is wt2
SMILES,growth inhibition (at 1.2 µM) [%],growth inhibition (at 3.7 µM) [%],growth inhibition (at 11.0 µM) [%],growth inhibition (at 33.0 µM),growth inhibition (at 100.0 µM)
O=Nc1ccc(Nc2ccccc2)cc1,-52,-47,-59,54%,97% (active)
Oc1ccc(C=Nc2ccccc2O)cc1,25,30,33,43%,65%
O=NN(CCCl)C(=O)NCCCl,-3,-3,-3,0%,3%
Nc1nc(F)nc2c1ncn2C1OC(COP(=O)(O)O)C(O)C1O (stereo not given),-2,1,1,6%,18%
COc1cc([C@@H]2c3cc4c(cc3[C@@H](OC3OC5COC(C)OC5C(O)C3O)[C@H]3COC(=O)[C@H]23)OCO4)cc(OC)c1O (stereo not given in full),-3,-2,-4,-3%,3%
COC(=O)c1ccc2c(c1)Cc1ccccc1-2,-3,-2,-4,3%,28%
CCN1/C(=C/c2ccc3ccccc3[n+]2CC)C=Cc2ccccc21,-32,-20,57,98% (active),98% (active)
Clc1cc(Cc2ccc(N=C/C=C/c3ccccc3)c(Cl)c2)ccc1N=C/C=C\c1ccccc1,-11,-17,-8,4%,26%
